Experimental data: PMC4336329 (PLoS ONE, 2015)
Out of some 310,000 compounds screened, about 14,000 (4.5%) showed an effect of 50% or more. Effects have a minus sign here. The sample as a whole holds a higher share of strong results than the screen did.

Target: human ether-à-go-go-related gene (hERG) potassium channel (human, UniProt Q12809)
Experiment: primary screen, population patch clamp on CHO cells stably expressing hERG; higher = less effect of the substance
Method: Briefly, Chinese hamster ovary (CHO) cells stably expressing the hERG channel were dislodged from tissue culture flasks and dispensed into PPC plates. […] During the recording, background leak currents were estimated by a 100 ms step to -80 mV from an initial holding potential of -70 mV and subtracted from the subsequent current measurement. The campaign was conducted in two phases using slight differences in recording protocol. In the first phase, the initial voltage pulse used a 100 ms step to -30 mV from a holding potential of -70 mV, a 2 s conditioning step to +25 mV, and a 2 s test step to -30 mV. During the second phase of the screen, the potential during the conditioning step was raised to +45 mV. In both phases of the campaign, a secondary voltage pulse was applied using the same parameters as the second phase initial pulse. The initial and secondary pulses were applied in the absence of compound, and upon application of 1 μM and 10 μM test concentrations. […]
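Also: peak tail current of the secondary pulse compared with the same well before compound.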

human ether-à-go-go-related gene (hERG) potassium channel, sequence (Q12809 whole entry, looked up): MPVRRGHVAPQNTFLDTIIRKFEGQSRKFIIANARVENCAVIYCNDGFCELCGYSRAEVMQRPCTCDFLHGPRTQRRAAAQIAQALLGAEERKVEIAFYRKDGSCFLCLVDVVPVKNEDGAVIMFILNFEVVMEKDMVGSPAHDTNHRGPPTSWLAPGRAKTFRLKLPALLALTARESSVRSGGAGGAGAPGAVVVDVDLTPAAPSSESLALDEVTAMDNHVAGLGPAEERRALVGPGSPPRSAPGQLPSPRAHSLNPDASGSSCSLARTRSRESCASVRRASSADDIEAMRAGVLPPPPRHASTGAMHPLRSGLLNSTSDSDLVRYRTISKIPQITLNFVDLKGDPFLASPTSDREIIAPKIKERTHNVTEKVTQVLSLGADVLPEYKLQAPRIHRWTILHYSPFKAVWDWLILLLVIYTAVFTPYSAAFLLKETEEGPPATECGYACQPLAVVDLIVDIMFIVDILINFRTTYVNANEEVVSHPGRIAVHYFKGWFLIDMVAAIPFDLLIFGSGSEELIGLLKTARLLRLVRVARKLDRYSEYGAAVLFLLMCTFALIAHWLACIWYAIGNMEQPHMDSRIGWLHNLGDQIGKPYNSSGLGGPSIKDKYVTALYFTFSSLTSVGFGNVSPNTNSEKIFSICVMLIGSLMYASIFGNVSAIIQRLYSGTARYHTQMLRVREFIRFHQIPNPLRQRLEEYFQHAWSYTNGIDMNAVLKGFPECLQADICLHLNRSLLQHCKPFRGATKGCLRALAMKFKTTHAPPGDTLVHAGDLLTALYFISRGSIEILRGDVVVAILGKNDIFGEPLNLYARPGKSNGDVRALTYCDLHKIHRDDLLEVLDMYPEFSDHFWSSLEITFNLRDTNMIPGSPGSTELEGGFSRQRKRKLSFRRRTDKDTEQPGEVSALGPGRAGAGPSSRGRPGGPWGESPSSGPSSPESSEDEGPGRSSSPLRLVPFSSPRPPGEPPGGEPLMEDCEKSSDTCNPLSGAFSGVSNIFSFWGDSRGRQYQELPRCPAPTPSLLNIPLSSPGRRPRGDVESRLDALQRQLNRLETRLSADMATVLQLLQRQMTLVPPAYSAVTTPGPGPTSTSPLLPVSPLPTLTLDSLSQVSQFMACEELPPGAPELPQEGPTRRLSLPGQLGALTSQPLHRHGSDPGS

Compound | hERG current change (%, negative = inhibition) at 10uM [%]
CCCCN(Cc1ccco1)S(=O)(=O)c1ccc(-c2ccc(=O)[nH]n2)s1 | -27.7
O=C(Nc1ccccc1N1CCCC1)c1cc(S(=O)(=O)N2CCOCC2)ccc1Cl | -34.5
O=[N+]([O-])c1ccc(-c2ccc(/C=N/O)o2)cc1 | 8.69
O=C(Nc1cccc2ncccc12)c1cccc(F)c1 | -11.1
CN1/C(=C\C=C\C2=[N+](C)c3ccc4ccccc4c3C2(C)C)C(C)(C)c2ccccc21.[O-][Cl+3]([O-])([O-])[O-] | -75.7
CCOC(=O)N1CCC(N2C(=O)c3ccccc3C2Nc2ccccc2)CC1 (centres unmarked) | -9.74
CC(=O)c1cccc(NC(=S)N2CCCC2)c1 | 9.57
COc1ccc(C2c3ccc4ccccc4c3Oc3ncn(CCCO)c(=N)c32)cc1OC (centres unmarked) | -62.3
Cc1[nH]n(-c2ccc([N+](=O)[O-])cc2)c(=O)c1C=NCCN1CCN(C(=O)C(C)C)CC1 | -64.2
COc1ccc(C(=O)CCC(=O)NCCc2c[nH]c3ccccc23)cc1OC | 21.2
COc1cccc(CNC(=O)CCC2CCCN(C(=O)CCC(F)(F)F)C2)c1 (centres unmarked) | -5.17
CN(c1ccc(OCC(=O)NC2CCCC2)cc1)S(=O)(=O)c1cccs1 | -80.6
Cc1cccc(OCC(=O)NCC(=O)N/N=C/c2ccc(N(C)C)cc2)c1 | 0.0886
CCOc1ccc(CNn2nnnc2N)cc1 | -6.35
COc1ccc(N2CCN(c3nc(Cl)nc(Nc4ccc(F)cc4)n3)CC2)cc1 | 7.8
Cl.O.O=C1C2CCCCN2C(=O)N1CCCCN1CCN(c2ccccc2Oc2ccccc2)CC1 (centres unmarked) | -55.7
O=C(CN1CCCCCC1)Nc1ccc(S(=O)(=O)N2CCCCC2)cc1 | -38.7
Cc1cccc(NC(=O)CNC(=O)Cc2ccc(S(=O)(=O)N3CCOCC3)s2)c1C | 5.91
Cc1nnc(SCC(N)=O)n1CC1CCCO1 (centres unmarked) | 3.55
NC(=O)CC(NC(=O)c1cccc(Br)c1)c1ccc(NC2CCCCCCC2)c([N+](=O)[O-])c1 (centres unmarked) | 6.95
CCOc1ccc(-c2nc(C)sc2CC(=O)O)cc1 | 11
CCN(CC)C(=O)C1CCCN(C/C=C/c2ccccc2)C1 (centres unmarked) | -40.8
COc1cc(C2CC(=O)Oc3c2c(=O)n(C)c2ccccc32)ccc1O (centres unmarked) | 14.7
O=C(O)CCc1nc2cc(C(F)(F)F)ccc2n(Cc2ccccc2)c1=O | 23.8
COC(=O)COc1ccc2cccc(-n3cnnn3)c2c1 | 12.5
COc1ccc(S(=O)(=O)N(CC(=O)NCc2cccnc2)Cc2ccccc2)cc1 | -76.5
CCOC(=O)C1CCCN(CC(=O)Nc2c(C(=O)OC)[nH]c3ccc(Br)cc23)C1 (centres unmarked) | -30.9

Compound | hERG current change (%, negative = inhibition) at 10uM [%]
Nc1ccc2c(c1)-c1ccccc1S(=O)(=O)N2 | 11.1
CCOc1ccc(N2CC(C(=O)NC3CCCC3)CC2=O)cc1 (centres unmarked) | 2.11
O=C(Nc1ccc(Cc2ccncc2)cc1)c1cc([N+](=O)[O-])ccc1N1CCOCC1 | -39
O=C(Nc1ccc(N2CCN(C(=O)c3ccccc3)CC2)c(Cl)c1)c1ccc(Br)o1 | -58.2
COC(=O)CCCNC(=O)c1ccc(OC2CCN(CCc3ccccc3)CC2)cc1 | -47.7
O=C(CSc1nnc(-c2cccs2)o1)N1CCCCC1 | 2.99
O=C(COC(=O)CSc1ccc([N+](=O)[O-])cc1)NCCCc1ccccc1 | 4.5
CCOc1cc(S(=O)(=O)NCCCn2ccnc2)ccc1Cl | -64
CCOC(=O)c1cc2c(ccn2C)n1Cc1ccccc1C | 11.8
CC(=O)N1CCc2cc(Br)cc(S(=O)(=O)N3CCN(c4ccccn4)CC3)c21 | 10.7
COc1cccc(NC(=O)Cn2c(-c3cncs3)nc3ccccc32)c1 | -23.9
O=C(OCc1ccc(Br)cc1)c1cccnc1 | -5.96
O=C(NCCN1CCOCC1)c1c(O)nc2ccccn2c1=O | 10.9
COc1cc(C(CCN2CCCC2)c2c(OC)cc(OC)c3c(-c4ccccc4)cc(=O)oc23)cc(OC)c1OC (centres unmarked) | -70.8
C=CCNC(=O)c1ccccc1NC(=O)C1COc2ccccc2O1 (centres unmarked) | 4.92
COCc1c(C(=O)N2CCN(c3ncccn3)CC2)oc2ccccc12 | -7.68
c1ccc(CN2CCC(N3CCN(Cc4ccc5c(c4)OCO5)CC3)CC2)cc1 | -39.8
COC(=O)[C@@]12CCCCN1[C@H](c1ccc(SC3CCCCC3)c(OC)c1)[C@@H]1C(=O)N(C)C(=O)[C@@H]12.O=C(O)C(F)(F)F | 19.8
CCn1cc(CNC(=O)c2cc(-c3cc(OC)ccc3OC)nc3ccccc23)c(C)n1 | -53.9
O=C(O)CCn1cc(/C=C2\NC(=S)N(c3ccccc3)C2=O)c(-c2ccc(Br)cc2)n1 | 30.1
Cc1cccc(NC(=O)CN2CCN(CC(=O)Nc3cccc(C)c3)CC2)c1 | -63.7
Cc1ncoc1C(=O)N1CCCC(N2CCN(c3cccc(C(F)(F)F)c3)CC2)C1 (centres unmarked) | -35.7
O=C(Nc1cccnc1)c1cc(S(=O)(=O)N2CCOCC2)ccc1Br | -35.8
CCc1nc2cc([N+](=O)[O-])c([N+](=O)[O-])cc2[nH]1 | -14.5
CCOC(=O)C1CCCN(C(=O)c2ccc(C)c(S(=O)(=O)N3CCCCC3)c2)C1 (centres unmarked) | -25.3
CN(C)C(=O)COC(=O)c1ccccc1OCC(=O)Nc1ccc(SC(F)F)cc1 | -51.8
